# Data reported in the supplement of paper PMC10849652.
# Targets with a hit are over-represented here; the source holds about 7,900 in all. About 0.6% of all pairs of compound and target were hits. Values without a mark were called inactive.
# Columns and labels:
# Assay in all cases: log2 fold change, soluble protein after heating vs DMSO (PISA); higher = thermal stabilisation; K562 cells, 10 uM, 30 min; active = over 0.2 and 3.5 SD of the protein, either way, in both replicates (recomputed)
# IRAK-1-4 Inhibitor I = compound: C1COCCN1CCN2C3=CC=CC=C3N=C2NC(=O)C4=CC(=CC=C4)[N+](=O)[O-] [IRAK-1-4 Inhibitor I]
# Procedure, shortened: (§1)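 Values are thermal stability changes relative to control samples and are taken from duplicates. They are stated as log2 fold changes. Before quantification by TMTpro 16plex LC-MS/MS with equalised channel sums, K562 cells at 2×10^6 cells/mL were treated with 10 μM compound for 30 min, heated in aliquots for 3 min across 48°C-58°C, pooled, extracted in PBS with 0.5% NP-40 at 4°C, and centrifuged at 21,000xg for 90 min to give the soluble supernatant.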
# ibrutinib = compound: C=CC(=O)N1CCC[C@@H](n2nc(-c3ccc(Oc4ccccc4)cc3)c3c(N)ncnc32)C1 [ibrutinib]
# Procedure, shortened: as §1
# [1] = compound: CC(=O)c1cnc2ccc(-c3cc(Cl)c(O)c(Cl)c3)nc2c1N[C@H]1CC[C@H](CN(C)C)CC1
# Procedure, shortened: as §1
# ralimetinib = compound: CC(C)(C)Cn1c(N)nc2ccc(-c3[nH]c(C(C)(C)C)nc3-c3ccc(F)cc3)nc21 [ralimetinib]
# Procedure, shortened: as §1
# [2] = compound: CC(C)(O)CC(=O)NCCn1ccc2ncnc(Nc3ccc(Oc4cccc(C(F)(F)F)c4)c(Cl)c3)c21
# Procedure, shortened: as §1
# [3] = compound: CC(C)C1=C2N=C(C=C(N2N=C1)NCC3=CC=CC=C3)NCCCCCCN
# Procedure, shortened: as §1
# [4] = compound: CC(C)C[C@@H](C=O)NC(=O)[C@H](CC(C)C)NC(=O)[C@H](CC(C)C)NC(=O)OCc1ccccc1
# Procedure, shortened: as §1
# pinometostat = compound: CC(C)N(C[C@H]1O[C@@H](n2cnc3c(N)ncnc32)[C@H](O)[C@@H]1O)[C@H]1C[C@@H](CCc2nc3cc(C(C)(C)C)ccc3[nH]2)C1 [pinometostat]
# Procedure, shortened: as §1
# [5] = compound: CC1=C(C(CC(=O)N1)C2=CC=C(C=C2)C(F)(F)F)C(=O)NC3=C(C=C4C(=C3)C=NN4)F
# Procedure, shortened: as §1
# [6] = compound: CC1=C(C2=C(C=C1)C(=O)C3=CC=CC=C3N2CCCN)C
# Procedure, shortened: as §1
# Chain of UniProt Q03252 (Q03252 whole entry, looked up): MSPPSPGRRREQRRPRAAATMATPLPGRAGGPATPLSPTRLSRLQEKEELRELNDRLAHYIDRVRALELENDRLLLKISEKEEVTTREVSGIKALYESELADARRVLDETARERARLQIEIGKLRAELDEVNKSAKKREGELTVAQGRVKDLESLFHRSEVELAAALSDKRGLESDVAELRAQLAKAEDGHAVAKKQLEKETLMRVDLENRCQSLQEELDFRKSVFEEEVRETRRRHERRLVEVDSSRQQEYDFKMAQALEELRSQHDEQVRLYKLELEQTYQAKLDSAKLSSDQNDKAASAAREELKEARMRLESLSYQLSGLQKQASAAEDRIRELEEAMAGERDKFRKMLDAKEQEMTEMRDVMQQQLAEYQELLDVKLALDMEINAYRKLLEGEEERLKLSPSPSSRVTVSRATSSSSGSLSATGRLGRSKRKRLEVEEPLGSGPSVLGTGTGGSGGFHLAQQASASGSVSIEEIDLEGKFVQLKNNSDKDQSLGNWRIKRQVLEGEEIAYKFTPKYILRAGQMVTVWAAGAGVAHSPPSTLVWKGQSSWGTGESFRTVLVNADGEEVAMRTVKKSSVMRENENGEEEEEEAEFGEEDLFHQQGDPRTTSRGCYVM
# Chain of UniProt O95373 (O95373 whole entry, looked up): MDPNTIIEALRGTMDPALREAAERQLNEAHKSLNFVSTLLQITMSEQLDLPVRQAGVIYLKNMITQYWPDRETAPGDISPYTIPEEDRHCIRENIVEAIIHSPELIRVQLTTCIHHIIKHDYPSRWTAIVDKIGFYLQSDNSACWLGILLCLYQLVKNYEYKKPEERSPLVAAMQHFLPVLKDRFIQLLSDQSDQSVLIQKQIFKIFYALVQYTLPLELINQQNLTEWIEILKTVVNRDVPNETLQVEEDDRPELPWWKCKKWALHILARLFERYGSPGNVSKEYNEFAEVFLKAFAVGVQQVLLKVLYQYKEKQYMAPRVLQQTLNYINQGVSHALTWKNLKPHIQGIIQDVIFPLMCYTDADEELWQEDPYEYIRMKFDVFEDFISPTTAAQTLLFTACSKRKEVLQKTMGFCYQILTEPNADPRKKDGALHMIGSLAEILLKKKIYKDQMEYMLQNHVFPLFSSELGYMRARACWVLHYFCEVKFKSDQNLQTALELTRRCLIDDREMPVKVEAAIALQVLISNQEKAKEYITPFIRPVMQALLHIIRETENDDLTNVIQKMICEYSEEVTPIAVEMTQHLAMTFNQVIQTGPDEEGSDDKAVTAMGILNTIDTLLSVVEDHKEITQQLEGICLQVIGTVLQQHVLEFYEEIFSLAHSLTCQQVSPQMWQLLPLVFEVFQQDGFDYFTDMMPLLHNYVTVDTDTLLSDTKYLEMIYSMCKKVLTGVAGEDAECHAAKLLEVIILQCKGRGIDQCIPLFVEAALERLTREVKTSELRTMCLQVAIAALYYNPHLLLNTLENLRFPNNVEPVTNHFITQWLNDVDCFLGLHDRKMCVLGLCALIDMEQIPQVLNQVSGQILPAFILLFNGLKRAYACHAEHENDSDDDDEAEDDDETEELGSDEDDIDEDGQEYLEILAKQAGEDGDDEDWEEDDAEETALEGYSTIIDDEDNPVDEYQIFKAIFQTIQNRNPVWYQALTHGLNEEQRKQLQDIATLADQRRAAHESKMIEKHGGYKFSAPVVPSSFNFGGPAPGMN
# Chain of UniProt P01116 (P01116 whole entry, looked up): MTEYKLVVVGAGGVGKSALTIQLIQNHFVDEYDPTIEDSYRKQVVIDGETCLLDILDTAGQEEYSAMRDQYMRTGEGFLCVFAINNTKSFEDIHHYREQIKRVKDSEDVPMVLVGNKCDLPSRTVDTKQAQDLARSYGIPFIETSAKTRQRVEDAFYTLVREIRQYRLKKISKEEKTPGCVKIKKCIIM
# Chain of UniProt Q9H3F6 (Q9H3F6 whole entry, looked up): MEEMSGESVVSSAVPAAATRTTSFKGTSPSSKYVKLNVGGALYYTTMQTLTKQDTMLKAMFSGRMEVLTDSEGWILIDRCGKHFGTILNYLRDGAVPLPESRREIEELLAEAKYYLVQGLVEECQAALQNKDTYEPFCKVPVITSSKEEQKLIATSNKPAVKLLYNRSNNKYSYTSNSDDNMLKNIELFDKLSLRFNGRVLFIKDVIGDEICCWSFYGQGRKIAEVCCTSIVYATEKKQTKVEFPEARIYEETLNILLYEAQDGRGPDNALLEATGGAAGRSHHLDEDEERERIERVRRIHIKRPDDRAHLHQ
# Chain of UniProt Q14676 (Q14676 whole entry, looked up): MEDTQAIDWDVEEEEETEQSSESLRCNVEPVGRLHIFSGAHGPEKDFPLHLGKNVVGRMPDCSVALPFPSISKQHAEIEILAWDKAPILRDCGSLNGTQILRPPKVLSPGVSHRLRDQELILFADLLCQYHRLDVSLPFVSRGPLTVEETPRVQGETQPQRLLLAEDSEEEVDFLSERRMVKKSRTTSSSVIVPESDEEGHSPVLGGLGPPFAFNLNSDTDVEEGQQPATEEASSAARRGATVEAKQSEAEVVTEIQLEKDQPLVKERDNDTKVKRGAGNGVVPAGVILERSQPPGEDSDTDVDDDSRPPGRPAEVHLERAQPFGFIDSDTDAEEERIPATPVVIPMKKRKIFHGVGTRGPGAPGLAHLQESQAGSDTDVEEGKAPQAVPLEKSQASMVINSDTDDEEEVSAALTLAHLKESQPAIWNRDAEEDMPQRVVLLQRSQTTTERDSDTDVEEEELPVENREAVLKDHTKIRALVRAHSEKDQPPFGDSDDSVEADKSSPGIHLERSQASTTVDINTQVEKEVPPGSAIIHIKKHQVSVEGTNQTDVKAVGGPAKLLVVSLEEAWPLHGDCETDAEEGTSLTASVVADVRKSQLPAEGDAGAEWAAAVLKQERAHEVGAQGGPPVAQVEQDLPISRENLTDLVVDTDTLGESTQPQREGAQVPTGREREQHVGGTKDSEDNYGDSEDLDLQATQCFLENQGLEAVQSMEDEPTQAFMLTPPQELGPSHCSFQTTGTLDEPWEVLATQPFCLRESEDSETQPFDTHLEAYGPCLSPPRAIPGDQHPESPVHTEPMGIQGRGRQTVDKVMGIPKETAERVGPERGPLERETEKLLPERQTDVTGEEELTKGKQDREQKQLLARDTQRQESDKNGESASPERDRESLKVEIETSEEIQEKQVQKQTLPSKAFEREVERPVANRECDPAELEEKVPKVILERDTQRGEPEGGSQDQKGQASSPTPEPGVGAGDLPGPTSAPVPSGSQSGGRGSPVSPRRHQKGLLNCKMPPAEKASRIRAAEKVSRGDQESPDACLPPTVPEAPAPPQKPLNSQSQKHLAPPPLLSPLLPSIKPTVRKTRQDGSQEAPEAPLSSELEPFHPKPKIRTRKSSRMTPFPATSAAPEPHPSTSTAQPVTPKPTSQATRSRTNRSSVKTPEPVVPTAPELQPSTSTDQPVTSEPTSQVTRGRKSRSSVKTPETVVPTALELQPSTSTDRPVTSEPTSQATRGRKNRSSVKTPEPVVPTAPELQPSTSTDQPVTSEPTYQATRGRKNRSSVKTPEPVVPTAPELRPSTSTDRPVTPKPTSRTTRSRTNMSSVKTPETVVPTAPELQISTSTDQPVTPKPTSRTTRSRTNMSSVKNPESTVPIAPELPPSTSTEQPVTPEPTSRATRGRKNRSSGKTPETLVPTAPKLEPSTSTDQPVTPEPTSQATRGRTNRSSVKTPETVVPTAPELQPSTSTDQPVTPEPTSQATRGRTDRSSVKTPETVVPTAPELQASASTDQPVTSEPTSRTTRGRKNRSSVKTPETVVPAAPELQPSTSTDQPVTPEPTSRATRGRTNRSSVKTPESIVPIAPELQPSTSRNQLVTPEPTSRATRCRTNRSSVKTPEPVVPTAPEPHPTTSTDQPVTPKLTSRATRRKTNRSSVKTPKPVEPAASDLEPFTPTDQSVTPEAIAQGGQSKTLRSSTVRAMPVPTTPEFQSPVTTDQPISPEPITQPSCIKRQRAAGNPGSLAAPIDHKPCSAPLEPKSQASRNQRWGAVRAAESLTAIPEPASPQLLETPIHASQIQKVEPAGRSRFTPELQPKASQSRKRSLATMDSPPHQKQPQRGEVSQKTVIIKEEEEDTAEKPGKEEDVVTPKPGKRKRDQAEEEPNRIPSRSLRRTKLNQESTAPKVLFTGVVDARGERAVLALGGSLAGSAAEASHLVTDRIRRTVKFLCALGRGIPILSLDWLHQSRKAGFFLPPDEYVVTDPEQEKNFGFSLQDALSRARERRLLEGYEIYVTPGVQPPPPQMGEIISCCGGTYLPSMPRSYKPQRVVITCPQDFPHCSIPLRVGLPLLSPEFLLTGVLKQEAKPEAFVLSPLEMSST
# Chain of UniProt P49006 (P49006 whole entry, looked up): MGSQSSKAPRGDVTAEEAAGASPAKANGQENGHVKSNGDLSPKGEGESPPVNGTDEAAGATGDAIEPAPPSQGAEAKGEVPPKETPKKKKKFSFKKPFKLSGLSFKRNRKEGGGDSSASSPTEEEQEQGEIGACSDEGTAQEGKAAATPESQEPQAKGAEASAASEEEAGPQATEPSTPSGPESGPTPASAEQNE
# Chain of UniProt Q9NQ29 (Q9NQ29 whole entry, looked up): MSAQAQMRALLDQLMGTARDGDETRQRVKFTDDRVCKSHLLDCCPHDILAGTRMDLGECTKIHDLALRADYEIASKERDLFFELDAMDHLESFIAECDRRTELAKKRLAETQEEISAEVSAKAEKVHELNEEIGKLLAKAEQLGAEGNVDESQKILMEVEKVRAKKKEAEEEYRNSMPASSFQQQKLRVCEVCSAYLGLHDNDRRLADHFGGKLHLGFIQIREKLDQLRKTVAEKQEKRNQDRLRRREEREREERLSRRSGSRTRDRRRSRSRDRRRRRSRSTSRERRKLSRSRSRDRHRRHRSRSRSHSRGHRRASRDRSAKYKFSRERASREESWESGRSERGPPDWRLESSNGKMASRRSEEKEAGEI
# Chain of UniProt Q96A72 (Q96A72 whole entry, looked up): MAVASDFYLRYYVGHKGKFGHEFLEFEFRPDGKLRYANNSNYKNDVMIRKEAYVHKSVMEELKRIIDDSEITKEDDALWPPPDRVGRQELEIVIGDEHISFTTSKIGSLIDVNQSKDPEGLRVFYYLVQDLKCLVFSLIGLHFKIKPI
Target,log2 fold change (IRAK-1-4 Inhibitor I),log2 fold change (ibrutinib),log2 fold change [1],log2 fold change (ralimetinib),log2 fold change [2],log2 fold change [3],log2 fold change [4],log2 fold change (pinometostat),log2 fold change [5],log2 fold change [6]
MED22 (UniProt Q15528),0.013,0.076,-0.058,0.064,0.039,-0.016,0.076,0.012,-0.007,0.096
MARCKSL1 (UniProt P49006),0.041,0,-0.039,-0.069,0.106,0.006,-0.034,-0.017,-0.031,0.028
MICU1 isoform 3 (UniProt Q9BPX6),0,-0.009,-0.025,0.007,-0.016,-0.285 (active),0.08,0.076,0.067,0.09
LMBRD2 (UniProt Q68DH5),0.14,-0.034,0.034,-0.016,-0.021,-0.244 (active),-0.093,0.037,-0.007,0.012
METAP1D (UniProt Q6UB28),-0.122,0.017,0.084,0.01,-0.032,0.094,0.044,-0.003,0.073,-0.024
KIF21A isoform 4 (UniProt Q7Z4S6),-0.025,-0.053,-0.054,0.035,-0.062,-0.009,0.084,0.144,0.01,0.096
LMNB2 (UniProt Q03252),-0.026,-0.017,-0.214 (active),-0.018,0.052,-0.093,0.03,0.011,-0.013,-0.022
MARK3 (UniProt P27448),-0.071,-0.026,-2.03 (active),0.014,-0.035,-0.171,0.084,0.156,0.136,0.026
MCU (UniProt Q8NE86),0.06,-0.026,-0.036,-0.042,-0.108,-0.122,-0.026,0.03,0.025,0.017
KTN1 (UniProt Q86UP2),-0.066,-0.029,0.065,0.098,0,-0.343 (active),0.072,0.102,-0.019,0.071
IPO7 (UniProt O95373),0,-0.063,-0.021,0.032,-0.153,-0.309 (active),-0.069,0.012,0,-0.221 (active)
MDC1 (UniProt Q14676),-0.012,-0.013,-0.013,0.062,0.122,-0.321,0.176,0.133,0.001,0.11
KDM3B (UniProt Q7LBC6),-0.01,-0.04,-0.023,-0.018,-0.089,-0.047,0.014,-0.011,-0.018,-0.007
LSR (UniProt Q86X29),0.053,0.006,-0.139,-0.009,0.058,0.093,0.086,-0.046,-0.035,-0.008
MED1 (UniProt Q15648),-0.049,0.002,-0.28 (active),0.032,-0.008,-0.106,0.033,0.189,0.019,0.027
KCTD10 (UniProt Q9H3F6),0.01,0.024,-0.037,-0.049,0.043,0.277 (active),-0.02,-0.021,-0.017,-0.034
MAGOHB (UniProt Q96A72),-0.031,0.004,0.25,-0.094,0.015,0.061,0,-0.022,-0.034,0.028
ILF3 isoform 7 (UniProt Q12906),-0.098,0.014,0.172,0.067,0.086,0.338,0.001,0.134,0.006,0.218
MICU2 (UniProt Q8IYU8),-0.039,-0.001,-0.026,-0.05,-0.12,-0.292,0.128,0.211,0.072,0.136
LSS (UniProt P48449),-0.119,-0.087,-0.084,0.147,0.099,0.199,0.077,-0.116,-0.022,-0.195
LUC7L (UniProt Q9NQ29),-0.098,0.027,-0.137,0.009,0.08,-0.007,0.021,0.101,0.083,-0.056
ILRUN (UniProt Q9H6K1),0.031,0.044,-0.011,-0.004,-0.035,-0.148,0.027,-0.06,0.031,-0.055
IGFBP2 (UniProt P18065),0.196,0.09,0.166,-0.115,-0.063,-0.137,0.008,-0.192,0.254,-0.159
LEMD2 (UniProt Q8NC56),0.015,0.082,-0.066,-0.02,-0.024,-0.63 (active),0.022,-0.014,-0.051,0.131
MFN1 (UniProt Q8IWA4),0.057,-0.009,-0.047,-0.027,-0.043,-0.607 (active),0.078,0.018,0.015,0.098
LARP4 isoform 4 (UniProt Q71RC2),-0.091,0.037,-0.128,0.068,0.046,-0.19,0.059,0.114,0.133,-0.054
ILKAP (UniProt Q9H0C8),-0.07,-0.016,-0.055,-0.024,-0.133,-0.078,-0.053,-0.004,0.017,0.032
MAPRE3 (UniProt Q9UPY8),0.027,-0.044,-0.003,-0.142,-0.049,-0.079,-0.033,0.019,0.01,-0.029
KRAS isoform 2 (UniProt P01116),0.045,-0.035,-0.07,0.02,0.101,0.099,0.241 (active),0.014,0.001,0.072
KNTC1 (UniProt P50748),-0.084,-0.028,0.058,-0.007,0.012,-0.157,0.039,0.095,-0.02,-0.008
